Consider 89 compounds from PubChem BioAssay AID651636 (Sanford-Burnham Center for Chemical Genomics, 2012).

Screen size: about 360,000 compounds; about 3,000 (0.83%) were called active. The sample holds actives, similar compounds and a random draw of the others, so the mix is not that of the screen. Values without a mark were called inactive. No stated cut-off is given here; in the data, active means inhibition above about 38%; inactive means the rest.

The target in the assay is G-protein coupled receptor 183 (Homo sapiens) (UniProt P32249). The assay can be described thus: EBI2 receptor antagonists, beta-arrestin recruitment, primary screen, cell-based, luminescence, 7a,25-OHC stimulation, uHTS (AID 651636).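 Further: enzyme fragment complementation signal reports receptor beta-arrestin coupling in cells; 0% = agonist plus DMSO wells and 100% = wells without agonist.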 The conditions noted are these: 7a,25-OHC stimulated, at 5 µM, hits give high values.
G-protein coupled receptor 183 (Homo sapiens), sequence (P32249 whole entry, looked up, the tested form may be a part): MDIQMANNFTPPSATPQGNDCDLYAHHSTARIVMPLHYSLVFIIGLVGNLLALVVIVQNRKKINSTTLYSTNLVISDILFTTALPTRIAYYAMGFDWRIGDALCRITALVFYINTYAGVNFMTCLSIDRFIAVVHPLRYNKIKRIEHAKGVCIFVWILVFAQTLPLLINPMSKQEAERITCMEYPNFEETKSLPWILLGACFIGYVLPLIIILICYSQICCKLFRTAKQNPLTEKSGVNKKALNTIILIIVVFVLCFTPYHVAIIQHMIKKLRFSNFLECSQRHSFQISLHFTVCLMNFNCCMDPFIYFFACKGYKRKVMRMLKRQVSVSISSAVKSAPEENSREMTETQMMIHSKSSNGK
Take `C=CCN(Cc1nc(-c2cc(OC)c3c(c2)OCO3)oc1C)C1CCS(=O)(=O)C1` (centres undefined): the inhibition was -4.13%.

For `O=C(NNC1=C(C(=O)C(F)(F)F)CCC1)c1ccncc1`, the inhibition is 8.49%. As for `COc1ccccc1CNC(=O)C1CCN(c2nc3ccccc3o2)CC1`, the inhibition was 4.11%.

With `CCOC(=O)c1cccc(NC(=O)CN(c2ccc(C)cc2)S(=O)(=O)c2c(C)noc2C)c1`, the inhibition was 15.3%.

As to `Cc1ccccc1N1CCN(C(=O)c2cccnc2)CC1`, the inhibition was -10.5%. For the compound `CCCCOCCCNC(=O)C[C@@H]1C[C@@]2(C(=O)OC)CCCCC=C2N(CCC2=CCCCC2)C1=O`, the inhibition is 3.92%. Then `COc1ccc([C@H]2CC(=O)C=C(c3ccc(CO)cc3)C2)cc1`, with 29.6%. Regarding `COc1ccccc1C(=O)Nc1ccc(OCC(=O)N2CCCCC2)cc1`, the inhibition was -5.13%. Regarding `COc1ccc(S(=O)(=O)N(C)C[C@H]2Oc3c(NC(=O)Nc4ccc5c(c4)OCO5)cccc3C(=O)N([C@H](C)CO)C[C@@H]2C)cc1`, the inhibition is 5.07%. Take `Cc1oc2nc(SCC(=O)NCc3cccnc3)nc(N)c2c1C`: the inhibition was -8.34%. Under `CCCCCCCCN1C(=O)[C@H](CC(=O)NCC23CC4CC(CC(C4)C2)C3)C[C@@]2(C(=O)OC)CCCCC=C12` stands 8.12%; under `CN(C)c1nc(=Nc2cccc(Cl)c2)ss1`, 1.94%; under `CCC(c1nnc(SCC(=O)NNC(=O)c2ccccc2)n1Cc1ccccc1)N(C)C` (centres undefined), 72.7% (active). Then `COc1ccc(NC(=O)N2CCCC(C(=O)Nc3ccccc3OC)C2)cc1` (centres undefined), with 18.7%; and `CC1CCN(S(=O)(=O)c2ccc(NC(=O)C3CC(=O)N(c4ccccc4)C3)cc2)CC1` (centres undefined), with 38%; and `COc1ccc2c(c1)C(=O)Nc1cc(Cl)ccc1N2`, with 10.9%. Under `COc1ccc(C(C(=O)NC2CCCCC2)N(C(=O)c2snc(C(N)=O)c2N)c2ccccc2OC)cc1` (centres undefined) stands 48.7% (active); under `COc1ccc(Br)cc1CN(C)C(=O)C1CC(=O)N(C2CCCC2)C1` (centres undefined), 7.14%; under `CC(=O)c1ccc(S(=O)(=O)Nc2ccc(-c3ccc4nncn4n3)cc2)cc1`, 6.72%. For `CCOC(=O)/C=C/CN(C(=O)OC(C)(C)C)S(=O)(=O)N1CC=CC1`, the inhibition was 0.259%. For the compound `CCc1ccccc1NC(=O)NCCN1CCCCC1`, the inhibition is 4.39%. Regarding `CC(C)N(Cc1ccccc1)C(=S)Nc1ccc(OC(F)F)cc1`, the inhibition was 53.9% (active). Take `CC[n+]1c(C)n(-c2ccccc2)c2ccc(NC(C)=O)cc21`: the inhibition is 3.98%.

For the compound `CCNC(=O)NC(=O)C(C)OC(=O)c1cc(S(=O)(=O)N2CCCCCC2)ccc1OC` (centres undefined), the inhibition was -0.223%. As for `O=C(/C=C/c1cn(-c2ccccc2)nc1-c1ccc2c(c1)OCCO2)NCCCN1CCOCC1`, the inhibition is 3.63%. For the compound `CCCc1cc(=O)[nH]c(SCc2ccc(C#N)cc2)n1`, the inhibition was -20.6%. Under `CCCCOCCCNC(=O)C[C@@H]1C[C@@]2(C(=O)OCC)CCCC=C2N(CCC2=CCCCC2)C1=O` stands 1.45%. `Cc1ccc(NC(=O)C2CCC(C(C)(C)C)CC2)cc1S(=O)(=O)N1CCOCC1` (centres undefined): the inhibition was -1.74%.

On to `CSc1ncnc2c1ncn2CCCNCc1cccs1`, for which the inhibition was -4.51%. Turning to `O=C(c1cc2ccccc2o1)N1CCN(S(=O)(=O)c2ccc(Cl)s2)CC1`, the inhibition was 91.3% (active). For the compound `CCN1CCN(C(=O)N(Cc2ccc(Cl)cc2)S(=O)(=O)c2ccc(C)cc2)CC1`, the inhibition was -6.18%.

Regarding `O=C(CSc1ccc(Cl)cc1)NC1CC1`, the inhibition is -0.473%.

In the case of `Cc1ccc(OCCNC(=O)CCNS(=O)(=O)c2ccc(Br)cc2)cc1`, the inhibition is 45.9% (active).

For the compound `O=C(CN1CCN(c2ccc(Cl)cc2)CC1)c1ccccc1`, the inhibition is 2.55%. Under `COc1ccc(-c2c(-c3ccc(OC)cc3O)nc(C)nc2C(F)(F)F)cc1` stands 14.5%; under `O=C(/C=C/c1ccc(OCc2c(F)cccc2Cl)cc1)N1CCOCC1`, 7.94%; under `COc1ccc(CNC(=O)CN(c2ccc(OC)c(Cl)c2)S(=O)(=O)c2ccc(C)cc2)cc1`, 42% (active). Then `COc1ccc(-c2cc(NC=O)c3ncc(-c4cc(OC)c(OC)c(OC)c4)n3c2)c(OC)c1`, with 15.5%; and `O=C(CSCc1ccc([N+](=O)[O-])cc1)NCCSCc1ccccc1`, with 3.17%. Regarding `C=CCOc1ccc(/C=C/C(=O)OCC(=O)NC2CCCCCC2)cc1`, the inhibition is 0.205%. In the case of `O=C(Cc1ccc(Cl)cc1)NCc1nc(-c2ccccc2)no1`, the inhibition was 4.5%. Under `CCCCNC(=S)N/N=C1\CCCCc2ccccc21` stands 6.96%; under `CCC(=O)Nc1ccccc1C(=O)N1CCN(Cc2ccccc2)CC1`, -10.6%. Then `CCOc1cc(-c2conc2N)cc(OCC)c1OCC`, with 7.1%.

In the case of `CC(C)c1ccc(N2CC(C(=O)Nc3nccs3)CC2=O)cc1` (centres undefined), the inhibition was 5.79%. Take `Cc1ccn2c(=O)c(C(=O)NCCC3=CCCCC3)c(O)nc2c1`: the inhibition was -7.12%. With `COc1ccccc1N1CCN(C(=O)c2cc(=O)c3cc(C)ccc3o2)CC1`, the inhibition was 93.3% (active).

As to `CN1CCN(c2ccccc2NC(=O)COc2ccc(C3CCCCC3)cc2)CC1`, the inhibition is 22.8%. In the case of `COc1ccc(-c2nnn(Cc3nc(N)nc(N4CCCCC4)n3)n2)cc1`, the inhibition was 5.05%.

With `COc1ccc(OC)c(C(=O)c2coc3ccc(OC)cc23)c1`, the inhibition is 5.5%. Under `CC(CNS(=O)(=O)c1ccc(Br)cc1)CN(C)C` (centres undefined) stands 0.0488%; under `Cc1ccccc1C(=O)NCC(c1ccco1)N1CCc2ccccc21` (centres undefined), 6.76%.

Consider `O=S(=O)(c1ccc(Cl)s1)N1CCC2(CC1)OCCO2`, for which the inhibition is 1.76%.

With `CS(=O)(=O)N(CC(=O)N1CCN(c2ccc(F)cc2)CC1)C1CCCCC1`, the inhibition was -6.78%.

`COc1ccc(C(c2nnnn2C2CCCCC2)N2CCN(c3ccccc3F)CC2)cc1` (centres undefined): the inhibition is 31.1%. As for `COC(=O)[C@]12CCCCC=C1N(Cc1ccco1)C(=O)[C@H](CC(=O)NCC1CCCCC1)C2`, the inhibition is -6.57%. Under `CCC1SC(CC)C(=O)N(CC(=O)NC2CCCCC2)C1=O` (centres undefined) stands -0.813%; under `COc1ccc([C@H]2CC(=O)C=C(/C=C/c3ccc(Cl)cc3)C2)cc1`, 44.1% (active). As to `Cc1cccc2cc3c(N)c(C(=O)N4CCCc5ccccc54)sc3nc12`, the inhibition is 76.1% (active). Then `CCC(C)(C)NC(=O)c1cc([N+](=O)[O-])ccc1N1CCCCC1`, with 79.2% (active); and `COC(=O)c1ccc(CN(c2ccccc2OC)S(=O)(=O)c2cccs2)o1`, with 7.2%.

`Cc1[nH]c(=O)c(C(=O)/C=C/c2ccccc2)c2c1CCCC2`: the inhibition is -9.45%. `CCCS(=O)(=O)NC(=O)C1(C)CCCN(C(=O)c2cc(C)on2)C1` (centres undefined): the inhibition is -3.5%. Then `CN(C)S(=O)(=O)c1cccc(NC(=O)COc2ccc3ccccc3c2)c1`, with 8.2%; and `CCCCN=C1C([N+](=O)[O-])=CC=C2C1=NC1(CCCCC1)N2O`, with 68.4% (active); and `O=C(OCc1nnc(-c2ccccc2)o1)c1cc(=O)[nH]c2ccccc12`, with -5.82%. Under `Cc1cccc(N(CC(=O)Nc2ccc(-c3nc4ccc(C)cc4s3)cc2)S(C)(=O)=O)c1` stands 9.99%; under `O=C(/C=C/c1cccc(C(F)(F)F)c1)N1CCN(c2ccccn2)CC1`, 55% (active). Then `Cc1nc(NC(=O)C2CCCCC2)sc1C`, with -5.16%; and `Cc1ccc(C(=O)NCC(=O)OCC(=O)NC2CCCCCCC2)cc1`, with -2.06%; and `COc1ccccc1C(=O)N1C(CC(=O)Nc2ccccc2C)C(=O)NC2CCCCC21` (centres undefined), with 3.5%. In the case of `O=C(/C=C/c1cccc([N+](=O)[O-])c1)N1CCN(Cc2ccccc2)CC1`, the inhibition is 53.3% (active). In the case of `CCOc1nc(-c2ccc(OC)cc2)ccc1-c1noc(-c2cc(OC)c(OC)c(OC)c2)n1`, the inhibition is 49.3% (active). With `CSCCC(c1nnnn1Cc1ccccc1)N1CCN(C/C=C/c2ccccc2)CC1` (centres undefined), the inhibition is 19.1%. As to `Cc1ccc(C)c(NC(=O)CN(C)C(=O)COc2ccc3ccccc3c2)c1`, the inhibition was 27.2%. Then `Cc1nc2ccc(S(=O)(=O)NCC(=O)O)cc2s1`, with -11.4%. Then `O=C(NCc1ccccc1)C1CCCN(S(=O)(=O)c2cccs2)C1` (centres undefined), with -3.94%. Under `CCCc1nc2ccccc2c(C(=O)OCc2nnc(-c3cc(OC)c(OC)c(OC)c3)o2)c1CC` stands 51.2% (active); under `COc1ccccc1N1CCN(C(=O)Cn2nnc(-c3cccs3)n2)CC1`, -14.3%. On to `O=C(CSc1nc(C2CC2)nc2ccccc12)Nc1cccc(O)c1`, for which the inhibition is -2.33%. For the compound `COc1ccc(-c2nc(N)ncc2-c2ccc(Cl)cc2)c(O)c1`, the inhibition was 88.2% (active).

Turning to `O=C(CC(c1ccccc1)c1ccccc1)NCC(O)c1ccc([N+](=O)[O-])cc1` (centres undefined), the inhibition is 68.3% (active). Then `CCOc1ccc(S(=O)(=O)Nc2ccncc2)c(C)c1C`, with -5.77%; and `COc1ccc(N2CCN(c3ccc([N+](=O)[O-])nc3)CC2)cc1`, with 6.82%; and `Cc1[nH]nc(SCC(=O)NCC(C)C)c1[N+](=O)[O-]`, with -0.06%.

For `CN(Cc1ccc(F)cc1)C(=O)COc1ccc2ccccc2c1`, the inhibition is 93.1% (active). Under `CC(=O)c1nn(-c2ccc(C)cc2)cc1C(=O)c1cccc(Br)c1` stands 46.1% (active); under `c1ccc(C[C@H]2CNCCN2CCC23CC4CC(CC(C4)C2)C3)cc1`, -9.28%. Then `COc1ccccc1CC1(C)C(=O)Nc2ccc(OC(F)(F)F)cc21` (centres undefined), with 3.59%.
